aSyn 5UTR act: Activators working through SNCA 5'UTR binding (MLPCN); activity score, % (tested at 7.5 µM), hits read low; AID 1814; hit rate 7.1% among 300,000; alpha-synuclein 5'UTR reporter, activators screen; in the data active = activity score below about -60%
* marks the source's active call; other numbers are inactive results. Not all results are given here.

How did Cc1cccc(-n2c(C)cc(C(=O)NC3CCCCC3)c2C)c1 do in these assays?
aSyn 5UTR act: -75.7*

What do the screens show for `C/C(=N/Nc1ccc([N+](=O)[O-])cc1)c1c[nH]c2ccccc12`?
aSyn 5UTR act: -171.2*

Results for CC1CCc2nc(NCCO)nc(C(F)(F)F)c2C1 (centres undefined) ?
aSyn 5UTR act: 53.7

What do the screens show for `N/C(=N\OC(=O)c1cccc2ccccc12)c1cccc([N+](=O)[O-])c1`?
aSyn 5UTR act: -122.8*

What do the screens show for `Cc1ccc(Cn2ccnc2C(=O)Nc2ccccc2)cc1`?
aSyn 5UTR act: -156.3*

What do the screens show for `COc1cc(C(=S)N2CCCC2)ccc1OS(=O)(=O)c1ccc(NC(C)=O)cc1`?
aSyn 5UTR act: -64.2*

What do the screens show for `COc1ccc(C(=O)Nc2cccc(N(C)S(C)(=O)=O)c2)cc1OC`?
aSyn 5UTR act: -168.1*

Results for CC1CN(S(=O)(=O)c2ccc(C(=O)NCCCn3ccnc3)cc2)CC(C)O1 (centres undefined) ?
aSyn 5UTR act: 104.6

How did CSc1nc2ccc3nc(NC(=O)c4ccccc4)sc3c2s1 do in these assays?
aSyn 5UTR act: -317.6*

Results for COc1ccc(C2=NOC(CNC(=S)N3CCOCC3)C2)cc1 (centres undefined) ?
aSyn 5UTR act: -132.0*

Results for Cc1ccc(N(C)S(=O)(=O)c2ccc(-c3cnc(C4CC4)o3)cc2)cc1 ?
aSyn 5UTR act: 83.9

How did O=C(NCc1ccco1)c1ccc(COc2cc(Cl)ccc2Cl)cc1 do in these assays?
aSyn 5UTR act: -94.9*

Results for CCN(CC)CCCNC(=O)c1ccc2c3n(nc2c1)-c1ccc(Cl)cc1CO3 ?
aSyn 5UTR act: -245.7*

What do the screens show for `COc1cc(NC(=O)C/C(C)=N/NC(=O)c2cccs2)c(OC)cc1Cl`?
aSyn 5UTR act: -152.8*

How did Fc1ccc(-c2nnc(SCc3cccnc3)o2)cc1 do in these assays?
aSyn 5UTR act: -75.8*

Results for Cc1cc(C)nc(/N=C(\N)Nc2ccc3c(c2)OCCO3)n1 ?
aSyn 5UTR act: -126.4*

What do the screens show for `O=C(Nc1nnc(C2CCCCC2)s1)c1ccc(Br)s1`?
aSyn 5UTR act: -219.0*

Results for O=C(c1ccccc1)N1CCN2C(=O)c3ccccc3C12c1ccc(Cl)cc1 (centres undefined) ?
aSyn 5UTR act: -72.4*

What do the screens show for `O=C(Nc1ccc(F)cc1)/C(Cl)=C/c1ccccc1`?
aSyn 5UTR act: -258.0*

How did [O-][n+]1ccccc1SC/C=C/c1ccccc1 do in these assays?
aSyn 5UTR act: -65.4*

What do the screens show for `Cc1cccnc1NC(=S)Nc1ncccc1C`?
aSyn 5UTR act: -119.5*

What do the screens show for `Cc1ccccc1-c1nc2cc(N)ccc2o1`?
aSyn 5UTR act: -123.0*

How did COc1cc(C=O)ccc1OCCSc1ccc(Cl)cc1 do in these assays?
aSyn 5UTR act: -86.6*

Results for COc1ccc(/C=C/C(=O)Nc2ccccc2)cc1OC ?
aSyn 5UTR act: -140.3*

What do the screens show for `CNC(=O)c1ccc(-c2ccc(OC)cc2)s1`?
aSyn 5UTR act: -151.1*

Results for COc1ccc(-c2cn3cccnc3n2)cc1NS(=O)(=O)c1ccccc1 ?
aSyn 5UTR act: -98.0*

What do the screens show for `COc1ccc(-c2cc(C(=O)Nc3cc(C)on3)no2)cc1`?
aSyn 5UTR act: -70.5*

Results for COc1ccc(C(=O)C[n+]2ccccc2/C=N/O)cc1 ?
aSyn 5UTR act: -81.5*

How did Cc1ccc(Nc2nc(N)nc(CSC(=S)N3CCOCC3)n2)cc1 do in these assays?
aSyn 5UTR act: -127.3*

What do the screens show for `O=[N+]([O-])c1ccc(N/N=C/c2c[nH]c3ccccc23)cc1`?
aSyn 5UTR act: -138.7*

Results for Cc1ccc(C(=O)/C=C2\NCCNC2=O)cc1 ?
aSyn 5UTR act: -71.6*

How did O=C(CSc1nnc(-c2ccccc2Cl)o1)N1CCCC1 do in these assays?
aSyn 5UTR act: -68.4*

How did CCOc1ccc(NC(=O)C(c2ccccn2)N(C(=O)CCl)c2ccc(OC)cc2)cc1 (centres undefined) do in these assays?
aSyn 5UTR act: -161.0*

What do the screens show for `CCOc1cccc(-c2csc(C3COc4ccccc4O3)n2)c1` (centres undefined)?
aSyn 5UTR act: -105.9*

What do the screens show for `O=C(NCCc1c[nH]c2ccccc12)C(=O)Nc1ccccc1`?
aSyn 5UTR act: -65.3*

What do the screens show for `CCN1CCN(c2ccc(NC(=O)c3ccccc3F)cc2Cl)CC1`?
aSyn 5UTR act: -136.0*

How did COc1cccc(C(=O)Nc2ccc(N(C)C)cc2)c1OC do in these assays?
aSyn 5UTR act: -213.6*

How did O=C(NCc1ccco1)C(=O)NCc1ccccc1Cl do in these assays?
aSyn 5UTR act: -70.6*

Results for Cc1ccc(/C(N)=N/OC(=O)c2cccs2)cc1 ?
aSyn 5UTR act: -124.4*

How did CC(C)C1Oc2ccccc2C(=O)N(CC(=O)c2ccc3c(c2)OCCO3)C1=O (centres undefined) do in these assays?
aSyn 5UTR act: -224.1*

How did Cc1ccc(NC(=O)Cc2cccs2)cc1Cl do in these assays?
aSyn 5UTR act: -115.6*

What do the screens show for `O=[N+]([O-])c1nn(-c2ccc3c(c2)OCCO3)n(O)c1=NC1CCCCC1`?
aSyn 5UTR act: -64.5*

What do the screens show for `COc1ccc(-c2ccc3c(N)c(C(=O)c4cccc(OC)c4)sc3n2)cc1`?
aSyn 5UTR act: -71.2*

What do the screens show for `Cc1cc(OCc2cc(C(=O)N(C)C(C)c3ccccn3)no2)cc(C)c1Cl` (centres undefined)?
aSyn 5UTR act: -93.0*

Results for COC(=O)CSc1nc2cc(C)ccc2cc1C#N ?
aSyn 5UTR act: -189.5*

What do the screens show for `Cc1ccc(NC(=O)C(=O)N2CCCC2)cc1Cl`?
aSyn 5UTR act: -106.7*

Results for Cc1cccc(NC(=O)c2cnc3sccn3c2=O)c1 ?
aSyn 5UTR act: -74.4*

How did O=C(N/N=C/c1cccc2ccccc12)c1cccs1 do in these assays?
aSyn 5UTR act: -163.9*

How did N#Cc1ccccc1OCC(=O)Nc1ccc2c(c1)OCCCO2 do in these assays?
aSyn 5UTR act: -159.7*

Results for Cc1cc(C)c2cc(C#N)c(N3CCCN(C(=S)NCCCN(C)C)CC3)nc2c1 ?
aSyn 5UTR act: 95.7

Results for O=C(c1cnn(-c2nc3ccccc3s2)c1)c1ccccc1O ?
aSyn 5UTR act: -117.3*

How did COc1ccc(CCn2c(=N)c(C(=O)NCCN3CCOCC3)cc3c(=O)n4cccc(C)c4nc32)cc1OC do in these assays?
aSyn 5UTR act: -92.5*

What do the screens show for `Cc1no[n+]([O-])c1COc1ccccc1/C=N/n1nnnc1N`?
aSyn 5UTR act: -99.3*

Results for N/C(=N\OC(=O)COc1ccc(Br)cc1Cl)c1cccnc1 ?
aSyn 5UTR act: -154.5*

How did Cc1cccc(NC(=O)Nc2ccccn2)c1C do in these assays?
aSyn 5UTR act: -70.6*

What do the screens show for `O=C(Nc1ccc(-c2nc3ccc(NC(=O)c4cccs4)cc3[nH]2)cc1)c1cccs1`?
aSyn 5UTR act: 121.7

Results for COc1ccccc1/C=N/NC(=Nc1ccc(C)cc1)c1nc2ccccc2s1 ?
aSyn 5UTR act: -99.1*

Results for CCc1nnc(NC(=O)Nc2ccccc2OC)s1 ?
aSyn 5UTR act: -69.8*

What do the screens show for `O=C(NC1CCCCC1)c1cc(-c2cccc(Cl)c2)on1`?
aSyn 5UTR act: -235.5*

How did COc1ccc(C(=O)CNc2ccc3ccccc3c2)cc1 do in these assays?
aSyn 5UTR act: -70.1*

How did Cc1ccc(NC(=O)c2cc(-c3cccc(O)c3)on2)cc1C do in these assays?
aSyn 5UTR act: -114.8*

What do the screens show for `COc1ccc(N=C/C=C2\C=C(c3ccccc3)OC(C)(C)O2)cc1`?
aSyn 5UTR act: -134.9*

How did Oc1ccccc1CNc1ccc2c(c1)OCCO2 do in these assays?
aSyn 5UTR act: -71.8*

Results for CC1CC(C)(C)Nc2ccc(OC(=O)c3ccco3)cc21 (centres undefined) ?
aSyn 5UTR act: 70.3

How did O=C(N/N=C\C=C\c1ccc([N+](=O)[O-])o1)c1cccs1 do in these assays?
aSyn 5UTR act: -62.5*

Results for CCOC(=O)c1ccc2nc(NC(=O)c3cccs3)sc2c1 ?
aSyn 5UTR act: -105.1*
